Results as given in the supplement of paper PMC10338343.

The sequences below were run on MILI (PIWIL2) piRISC loaded with L1MC piRNA (26 nt) (assay: pre-steady-state target cleavage rate (min^-1); guide: L1MC piRNA 5'p-UAACUAAAUACUAUGCAAGCUGUAGG; MIWI and MILI are mouse PIWI proteins and EfPiwi is from a freshwater sponge; tags in brackets are library labels; higher = faster piRNA-guided slicing of the target). Conditions: auxiliary factor: none (no GTSF1).
Procedure, shortened: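 The pre-steady-state cleavage rate was derived from a burst-and-steady-state fit of Cleave-'n-Seq data. For these assays, 1 nM active affinity-purified piRISC loaded with a single synthetic guide was mixed with […] a transcribed, DNA-blocked target RNA library in HEPES–potassium acetate buffer at 33 °C, with or without 500 nM GTSF1 partner protein, for 0–8 or 0–960 min. Sequencing counts of uncleaved targets were normalised to depth and to weakly complementary targets, and k3 was capped at 0.0001 min^-1 after three trials were pooled.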
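Note: 1 nM active piRISC with 0.1 nM target library at 33 °C single turnover.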

pre-steady-state target cleavage rate, < 0.0001:
UCCUGGAUGUCGAACGAUAGUAUGUUAGUUA, UCCUGGAUGUCGAACGUUAGUAUUUCGUUA, UCCUGGAUGUCGAACGUUAGUAUUAACUUA
